Laboratory results reported in PubChem BioAssay AID1117267 (The Scripps Research Institute Molecular Screening Center, 2014).
In all, about 92,000 compounds went through this assay and about 1,200 (1.3%) were called active. What follows is part of a selection rich in actives, with near analogues and random picks from the rest. Unmarked numbers belong to inactive results.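 How the source made its calls: active means activation above the mean of all tested compounds plus 3 SD (cut at about 9.5% in these data); inactive means the rest.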

Experiment: compounds raising TTR promoter-driven luciferase – cell-based, luminescence, SH-SY5Y, TTR promoter Gaussia luciferase, primary screen (AID 1117267);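 further: cells exposed to compounds for one day before reading; 0% = median of all test compound wells on the plate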
Conditions: at 16.7 µM, stronger effect = higher value, 100% = recombinant luciferase protein wells

Compared with `COc1ccc(-c2cc(C(=O)N/N=C/c3cccnc3)c3ccccc3n2)c(OC)c1`, `CCOc1ccc(-c2cc(C(=O)N/N=C/c3ccc(O)cc3)c3ccccc3n2)cc1` is higher in activation: -1.67% for the first, -0.07% for the second.

First: COc1ccc2c(CC(=O)OCC(=O)NC(N)=O)coc2c1
Second: CCOC(=O)Cc1csc(NC(=O)COc2ccc3c(C)cc(=O)oc3c2)n1
The activation of the first is higher: 1.14% for the first, -0.4% for the second.

First: O=C(NNS(=O)(=O)c1ccccc1)c1cnn(-c2ccc(Cl)cc2)c1C(F)(F)F
Second: O=S(=O)(Nc1ccccn1)c1cccc(S(=O)(=O)c2ccc(Cl)cc2)c1
The activation of the first is lower: -0.1% for the first, 1.15% for the second.

Compared with `CC(=O)Nc1ccc(C(=O)Nc2nc(-c3cc(C)n(Cc4ccccc4)c3C)cs2)cc1`, `Cc1ccc(C(=O)Nc2c(C#N)c(C)c(C)n2Cc2ccccc2)cc1` is higher in activation: -0.51% for the first, 0.67% for the second.

Going from `COc1ccc(S(=O)(=O)N(CC(=O)N/N=C/c2ccccc2C(=O)O)c2ccccc2OC)cc1` to `Cc1ccc(Sc2cc(C(=O)c3ccccc3C(=O)O)ccc2[N+](=O)[O-])cc1`, the activation rises from -0.82% to 1.71%.

Going from `CSCCC(c1nnnn1Cc1ccccc1)N1CCN(C/C=C/c2ccccc2)CC1` (centres undefined) to `O=C(c1cccc(S(=O)(=O)N2CCCCCC2)c1)N1CCN(Cc2ccccc2)CC1`, the activation rises from -2.08% to -0.07%.

Compared with `COc1ccc(C(=O)N2CCCC(C(=O)c3ccccc3OC)C2)cc1OC` (centres undefined), `COC(=O)C1CCN(C(=O)c2ccc3oc(Cc4ccc(Cl)cc4)nc3c2)CC1` is lower in activation: -0.18% for the first, -1.37% for the second.

Going from `Cc1nc(Cl)cc(N/N=C/c2ccccc2)n1` to `Cc1c(NC(=O)C(=O)N/N=C/c2cccs2)c(=O)n(-c2ccccc2)n1C`, the activation rises from -2.14% to -1.22%.

Compared with `COC(=O)c1sc(N)c(C(=O)OC)c1COC(=O)CNS(=O)(=O)c1ccc(C)cc1`, `COc1cc(NS(=O)(=O)c2ccc(NC(=O)CN3C(=O)c4ccccc4C3=O)cc2)ncn1` is higher in activation: -1.81% for the first, 0.85% for the second.

Compared with `O=C(N=C1SC2CS(=O)(=O)CC2N1Cc1ccccc1)c1ccccc1` (centres undefined), `O=C(Cc1ccccc1)Nc1cccc(NC(=O)c2ccccc2)c1` is lower in activation: 1.31% for the first, -1.17% for the second.

Compared with `O=C(NNC(=O)c1ccc(-n2cncn2)c([N+](=O)[O-])c1)c1ccccc1`, `C/C(=C\C(=O)c1ccccc1)Nc1cccc(O)c1` is higher in activation: -1.38% for the first, -1.23% for the second.

Compared with `Cc1ccsc1C(=O)OCC(=O)NCCc1ccccc1`, `O=C(C1=C(O)C(=O)N(CCOCCO)C1c1ccccn1)c1cccs1` (centres undefined) is lower in activation: 2.82% for the first, -0.44% for the second.

Going from `C=CCOc1ccc(/C=C2\SC(=S)N(CCC(=O)O)C2=O)cc1` to `O=C1CN(C(=O)COC(=O)/C=C/c2ccc(F)cc2)c2ccccc2N1`, the activation falls from 0.39% to 0.24%.

Going from `O=C1CN(C(=O)COc2c(Cl)cccc2Cl)c2ccccc2N1` to `O=C1NC(=Nc2ccc(Cl)cc2)SC1Cc1cccc(Cl)c1Cl` (centres undefined), the activation falls from -1.21% to -2.63%.

First: O=C(CSc1nc2cccc(F)c2c(=O)n1-c1ccccc1)Nc1ccc2c(c1)CCC2
Second: O=c1[nH]cccc1-c1nc2ccccc2n1Cc1ccc(Cl)cc1
The activation of the first is lower: -1.17% for the first, 1.33% for the second.

Compared with `COc1cc(NS(=O)(=O)c2ccc(NC(=O)c3ccc([N+](=O)[O-])cc3)cc2)ncn1`, `Cn1c(=O)c2cc(S(=O)(=O)NCCC(=O)Nc3ccc(F)cc3F)ccc2n(C)c1=O` is higher in activation: -0.02% for the first, 0.89% for the second.

Going from `COc1ccc2c(c1)O/C(=C\c1ccccc1O)C2=O` to `COc1ccc2[nH]c3c(=O)n(Cc4ccco4)cnc3c2c1`, the activation rises from -0.14% to 1.08%.

Compared with `CC(=O)OCc1cc(=O)n(C)c(=O)n1C`, `COC(=O)COc1ccc2oc(=O)cc(C)c2c1` is lower in activation: 1.42% for the first, -3.29% for the second.

Going from `CC1CCN(S(=O)(=O)c2ccc(S(=O)(=O)NCc3cccnc3)cc2)CC1` to `CC1Cc2ccccc2N1S(=O)(=O)c1cccc(C(=O)OCC(=O)N2CCOCC2)c1` (centres undefined), the activation rises from 1.06% to 2.01%.

First: CCC(C)C(=O)Nc1ccccc1N1CCN(c2ccc(F)cc2)CC1 (centres undefined)
Second: N#Cc1ccc(/C=C2\CCn3c2nc2cc(C(=O)O)ccc2c3=O)cc1
The activation of the first is higher: 1.32% for the first, -0.49% for the second.

First: COC[C@@H]1CCCN1c1ccc2c(c1)O[C@H](C)CCN(C1CC1)S2(=O)=O
Second: COc1ccc(CN2CN(C3CCCC3)CSC2=S)cc1
The activation of the first is higher: 1.42% for the first, -1.82% for the second.

Going from `CN(CCc1ccccc1)C(=O)c1cccc(NC(=O)Cc2cccc(NC(=O)C3CCCN(C(=O)CCc4ccccc4)C3)c2)c1` (centres undefined) to `Cn1c2ccccc2c(=O)c2c(=O)n(Cc3ccco3)c(COc3ccccc3)nc21`, the activation rises from -4.56% to -1.02%.

Going from `C(#CCN1CCOCC1)CCCN1CCOCC1` to `O=c1c2c3c(sc2n(CCN2CCCC2)c(=O)n1Cc1ccccc1)CCCCC3`, the activation rises from 0.16% to 1.57%.

Compared with `O=C(Nc1nncs1)c1cccc(S(=O)(=O)N2CCCCC2)c1`, `O=c1ccnc(Nc2ccc(Cl)cc2)[nH]1` is higher in activation: 0.77% for the first, 1.51% for the second.

With `Cc1c(C#N)c(NC(=O)c2ccccc2)n(Cc2ccccc2)c1C` the activation was 10.7% (active).
For `CC(C)NC(=O)c1ccc(Sc2ccccc2)c([N+](=O)[O-])c1`, the activation was 14.4% (active).
In the case of `CCOc1ccc(N=C2NC(=O)S/C2=C\c2ccc(O)cc2)cc1`, the activation is reported as 11.2% (active).
With `O=C1CN(C(=O)COC(=O)C2CC(=O)N(Cc3ccco3)C2)c2ccccc2N1` (centres undefined) the activation was 12.4% (active).
In the case of `COc1ccc(S(=O)(=O)NCC(=O)NCc2cc(=O)n(C)c(=O)n2C)cc1F`, the activation is reported as 53.5% (active).
In the case of `O=C(Nc1cccc(O)c1)c1ccc(C(=O)c2ccccc2)o1`, the activation is reported as 15.8% (active).
For `CC(=O)c1c(C)[nH]c(C(=O)COc2ccc3c(C)cc(=O)oc3c2)c1C`, the activation was 11.5% (active).
With `COc1ccc(-c2oc3ncn(Cc4ccco4)c(=N)c3c2-c2ccc(OC)cc2)cc1` the activation was 11.8% (active).
In the case of `O=C(NNC1=NCCC1)c1cccc(S(=O)(=O)N2CCCCC2)c1`, the activation is reported as 12% (active).
With `COc1ccc(C2c3ccc(O)cc3Oc3ncn(CCCO)c(=N)c32)cc1OC` (centres undefined) the activation was 9.86% (active).
With `O=C(CS(=O)(=O)c1ccccc1)Nc1ccc(S(=O)(=O)Nc2ccccn2)cc1` the activation was 11.2% (active).
